Source: PubChem
POLI inh – inhibitors of human DNA polymerase iota; 390,000 tested, 1% active; Q9UNA4; Potency, µM (highest dose often 115 µM), for the others: top-dose activity, negative = inhibition, actives largely listed as inhibitors; Pol iota fluorescent replication assay, 10 min
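Fluorescent replication assay read twice, at 0 min and 10 min after adding 50 nM (final) substrate. Enzyme (10 nM) and compounds were first incubated 15 min at room temperature; enzyme-free buffer wells were negative controls.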
L3MBTL1 block – L3MBTL1 (human) inhibition; Q9Y468; AlphaScreen L3MBTL1–H3K9me1 peptide binding; Potency, µM (titrated, usually from 57.1 µM), for the others: at the highest dose activity, negative = inhibition, usual class: inhibitors; 230,000 tested, 0.66% active; further: on the % scale 0 is the no-effect control and ±100 the full control effect; nearly all actives have a fitted effect of over 60% in size
Target sequence (Q9Y468 whole entry, looked up): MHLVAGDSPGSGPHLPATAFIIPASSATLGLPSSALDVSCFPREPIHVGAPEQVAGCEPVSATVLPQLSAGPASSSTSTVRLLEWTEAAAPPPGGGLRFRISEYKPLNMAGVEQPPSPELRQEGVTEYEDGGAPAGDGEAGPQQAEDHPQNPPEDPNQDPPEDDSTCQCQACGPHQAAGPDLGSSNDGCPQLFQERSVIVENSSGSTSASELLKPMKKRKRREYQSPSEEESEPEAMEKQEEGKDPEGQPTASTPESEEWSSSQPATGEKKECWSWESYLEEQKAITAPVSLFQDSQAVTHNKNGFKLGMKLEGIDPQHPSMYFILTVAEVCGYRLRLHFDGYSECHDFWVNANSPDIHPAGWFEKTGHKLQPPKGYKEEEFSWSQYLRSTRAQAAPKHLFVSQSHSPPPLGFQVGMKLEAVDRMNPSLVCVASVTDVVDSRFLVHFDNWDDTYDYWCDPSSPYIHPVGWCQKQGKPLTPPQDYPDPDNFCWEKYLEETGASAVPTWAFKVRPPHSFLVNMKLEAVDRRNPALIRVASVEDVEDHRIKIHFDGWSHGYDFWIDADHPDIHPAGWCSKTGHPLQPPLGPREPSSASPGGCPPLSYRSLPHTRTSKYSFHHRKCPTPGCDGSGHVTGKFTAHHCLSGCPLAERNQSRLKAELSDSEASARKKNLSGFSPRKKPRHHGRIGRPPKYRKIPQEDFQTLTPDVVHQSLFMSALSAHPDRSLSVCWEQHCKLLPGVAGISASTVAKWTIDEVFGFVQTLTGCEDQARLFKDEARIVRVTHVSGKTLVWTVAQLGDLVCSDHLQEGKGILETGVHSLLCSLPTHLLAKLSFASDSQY
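L3MBTL1 (50 nM) pre-complexed 30 min with biotinylated H3(1-15)K9me1 peptide (75 nM), then compounds added for 30 min at room temperature; AlphaScreen streptavidin donor/nickel chelate acceptor beads (10 ug/mL final) read after 30 min dark incubation.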
APEX1 inh – APE1 (human) endonuclease inhibition. P27695. recombinant APE1, TAMRA/BHQ-2 abasic DNA cleavage fluorescence. Potency, µM (highest dose often 65.8 µM), for the others: top-dose activity change, negative = inhibition, hits mostly inhibitors. 350,000 tested, 0.35% active;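 further: plate controls were vehicle for no effect and reference inhibitor for full effect; nearly all actives have a fitted effect of over 55% in size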
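Substrate: short duplex with […] THF abasic site, 5'-TAMRA and 3'-BHQ-2, 50 nM final. APE1 at 0.75 nM, preincubated 15 min RT with compound. Fluorescence increase from first to third read measured activity.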
Pol eta inh – inhibitors of human DNA polymerase eta; Potency, µM (titrated, usually from 114 µM), inactives show top-dose activity change, negative = inhibition, actives largely listed as inhibitors; AID 588591; recombinant Pol eta, fluorescent DNA replication assay; 390,000 tested, 1.2% active; further: on the % scale 0 is the no-effect control and ±100 the full control effect
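Pol eta at 10 nM preincubated with compounds 15 min at room temperature; reaction started with fluorescent substrate (50 nM final) and read kinetically at 0 and 10 min.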
POLK inh – DNA polymerase kappa (human) inhibition; purified Pol kappa, fluorescent DNA synthesis assay, 10 min; Potency, µM (highest dose often 107 µM), for inactives: at the highest dose activity, negative = inhibition, most hits filed as inhibitors; 400,000 tested, 0.53% active; AID 588579; further: on the % scale 0 is the no-effect control and ±100 the full control effect
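Inhibition of 10 nM Pol kappa is measured by a fluorescent read-out at 0 and 10 min following addition of 50 nM substrate (final), with a 15-min room-temperature compound preincubation.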
Pol beta inh – blocks human DNA polymerase beta activity; Potency, µM (titrated, usually from 114 µM), for the others: top-dose activity change, negative = inhibition, usual class: inhibitors; P06746; 340,000 tested, 1.3% active; Pol beta primer extension/strand displacement, fluorescence kinetic; AID 485314; further: on the % scale 0 is the no-effect control and ±100 the full control effect
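Kinetic readout of DNA synthesis with strand displacement by Pol beta. Compound and 10 nM enzyme sit 15 min at room temperature; 50 nM substrate starts the reaction, read immediately and at 10 min.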
* hit, by the source's call; [ ] = remark or other dose. Compounds with a hit are over-represented: about 2.5% of the library has one in this group of screens. The call rests on the fitted dose curve; in most records, active means well fitted curve in the direction sought with a large enough effect; inconclusive means small, poorly fitted or top-dose-only effect, or another doubt; inactive means no such curve, though single readings can be large; an effect the other way counts as inactive or inconclusive. Potency means the concentration at half of the fitted maximal effect.

What do the screens show for `COC(=O)N1CCC2(CCCN(C(=O)Nc3ccccc3)C2)CC1`?
APEX1 inh: 17%; POLK inh: 8%[60.1 µM]

Results for O=C(C[N+]12CN3CN(CN(C3)C1)C2)c1ccc(I)cc1 ?
POLI inh: -1%; POLK inh: -10%

Results for O=C(Cc1cccs1)Nc1cccc([N+](=O)[O-])c1 ?
POLI inh: inconclusive; L3MBTL1 block: -28%; APEX1 inh: 3%; Pol eta inh: inconclusive; POLK inh: -29%; Pol beta inh: 25µM*

Results for COC(=O)[C@H](CC(C)C)NS(=O)(=O)NC(=O)OC(C)(C)C ?
POLI inh: 16%; POLK inh: 8%

What do the screens show for `COc1ccc(OC)c(NC(=O)c2cc(-c3cc(C)ccc3O)n[nH]2)c1`?
POLI inh: 25µM*; APEX1 inh: 51%; Pol eta inh: -28%; POLK inh: -7%; Pol beta inh: -28%

What do the screens show for `Nc1nnnn1CC(=O)N/N=C/c1cc([N+](=O)[O-])ccc1O`?
POLI inh: 6%; L3MBTL1 block: 0.16µM*; APEX1 inh: -1%; Pol eta inh: -2%; POLK inh: 0%; Pol beta inh: 0%

What do the screens show for `O=C(/C=C/c1ccc(O)c(O)c1)c1ccc(S(=O)(=O)N2CCCCCC2)cc1`?
POLI inh: inconclusive; L3MBTL1 block: inconclusive; APEX1 inh: inconclusive; Pol eta inh: 7.9µM*; POLK inh: -36%; Pol beta inh: inconclusive

How did CC(N=Cc1cc([N+](=O)[O-])ccc1O)c1ccccc1 (configuration not stated) do in these assays?
POLI inh: 2%; APEX1 inh: 3%; Pol eta inh: -10%; POLK inh: 1%[60.1 µM]; Pol beta inh: 15%

How did CCCCN1CC(O)=C(c2nc(-c3ccc(Br)cc3)cs2)C1=N do in these assays?
POLI inh: 14%; L3MBTL1 block: -3%; APEX1 inh: -4%; Pol eta inh: inconclusive; POLK inh: 1%; Pol beta inh: 5µM*

Results for COc1ccc(S(=O)(=O)Nc2ccccc2C(=O)NCc2ccco2)cc1 ?
POLI inh: inconclusive; L3MBTL1 block: -8%; APEX1 inh: inconclusive; Pol eta inh: -15%; POLK inh: -1%; Pol beta inh: -14%

How did COc1ccccc1C(C)NCC(=O)NC(=O)NCc1ccco1 (configuration not stated) do in these assays?
POLI inh: 50µM*; L3MBTL1 block: -13%; APEX1 inh: 19%; Pol eta inh: inconclusive; POLK inh: -31%

What do the screens show for `Cc1ccc(CN(C)C(=O)CCc2nc3sc4c(c3c(=O)[nH]2)CCCC4)o1`?
POLI inh: 18µM*; APEX1 inh: -7%; Pol eta inh: 22µM*; POLK inh: -40%; Pol beta inh: 25µM*

Results for CCc1ccc(OCC(=O)c2c(O)c3ccccc3oc2=O)cc1 ?
POLI inh: inconclusive; L3MBTL1 block: 8%; APEX1 inh: 0%; Pol eta inh: -2%; POLK inh: -15%; Pol beta inh: -4%

What do the screens show for `CCN1/C(=C/C=C/C=C/c2sc3ccccc3[n+]2CC)Sc2ccccc21`?
POLI inh: 18µM*; L3MBTL1 block: inconclusive; APEX1 inh: inconclusive; POLK inh: 32µM*; Pol beta inh: 16µM*

How did CCC(=O)N(CCC(c1ccccc1)c1ccco1)Cc1cccs1 (configuration not stated) do in these assays?
POLI inh: 1%; L3MBTL1 block: 2%; APEX1 inh: -1%; Pol eta inh: -23%; POLK inh: -9%; Pol beta inh: 7%

What do the screens show for `NC(=O)C1CCN(CC(=O)Nc2nccs2)CC1`?
POLI inh: 89µM*; L3MBTL1 block: 5%; APEX1 inh: 3%; Pol eta inh: -9%; POLK inh: -10%; Pol beta inh: -3%

Results for CC(C)(C)c1nnc(N/N=C/c2ccccc2O)n(N)c1=O ?
POLI inh: 18%; L3MBTL1 block: 16µM*; APEX1 inh: 2%; Pol eta inh: -1%; POLK inh: -5%; Pol beta inh: 31%

How did O=C(COC(=O)CNC(=O)c1ccc2c(c1)OCO2)Nc1ncc(Cl)cc1Cl do in these assays?
POLI inh: 30%; L3MBTL1 block: 5%; APEX1 inh: 10%; Pol eta inh: -20%; POLK inh: -10%; Pol beta inh: 14%

How did CC(C)Cc1nnc(NC(=O)c2cc3c(s2)CCC3)s1 do in these assays?
POLI inh: 28µM*; APEX1 inh: 3%; Pol eta inh: -28%; POLK inh: inconclusive; Pol beta inh: -26%

How did O=C(COc1ccc2ccccc2c1)NNC(=O)Nc1ccccc1F do in these assays?
POLI inh: 79µM*; APEX1 inh: -5%; Pol eta inh: inconclusive; POLK inh: -11%; Pol beta inh: 35µM*

Results for Fc1ccc(CSc2nc3ccccc3[nH]2)cc1 ?
POLI inh: 71µM*; APEX1 inh: -3%; Pol eta inh: -2%; POLK inh: -4%; Pol beta inh: 77%

What do the screens show for `N#Cc1c(N(CCO)CCO)nc(N)c2c(N)nc3c(c12)CC(=O)N3Cc1cccs1`?
POLI inh: 3.5µM*; L3MBTL1 block: -24%; APEX1 inh: -3%; Pol eta inh: 40µM*; POLK inh: -9%; Pol beta inh: 2%

Results for CN(C)c1ncc2nc(CCc3ccccc3)c(=O)n(CCc3ccccc3)c2n1 ?
APEX1 inh: 1%; POLK inh: -2%[60.1 µM]

What do the screens show for `COCCn1c(=O)cnc2cnc(N3CCN(C)CC3)nc21`?
APEX1 inh: 10%; POLK inh: 11%[60.1 µM]

Results for Cc1cnc(CN(C)C(=O)CC2C(=O)NCCN2CCCc2ccccc2)[nH]1 (configuration not stated) ?
POLI inh: 17%; APEX1 inh: 5%; Pol eta inh: 1%; POLK inh: -19%; Pol beta inh: -16%

Results for N#CC(C#N)=C1NC2(CCCCC2)Cc2ccccc21 ?
POLI inh: 31%; L3MBTL1 block: -1%; APEX1 inh: 2%; Pol eta inh: -15%; POLK inh: -10%; Pol beta inh: -17%

Results for CN(CC(=O)Nc1ccc(F)c(F)c1F)C(=O)/C=C/c1ccc(Cl)cc1 ?
POLI inh: 0%; L3MBTL1 block: 3%; APEX1 inh: 8%; Pol eta inh: -7%; POLK inh: -8%; Pol beta inh: 4%[57.1 µM]
